# Laboratory results: PubChem BioAssay AID1508621 (National Center for Advancing Translational Sciences (NCATS), 2021)
# Results filed as inconclusive are left out. Entries that show only a call come without a potency. Calls of active or inactive are those of the source. Calls follow the shape of the dose curve; as a rule, active = well fitted inhibition curve with a large enough effect; inconclusive = small, poorly fitted or top-dose-only effect; inactive = no such curve, though single readings can be large or run the other way.
# Assay: Confirmatory qHTS for Identification of Small Molecule Inhibitors of Huntingtin Promoter Activity; also: nearly all actives have a fitted effect of over 65% in size
# Settings: HEK293 HTT promoter firefly luciferase reporter, 24 h; series mostly up to 57.5 µM
# Procedure, shortened: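 HEK293 luciferase reporter cells, 2,500/well, cultured 24 h, then exposed to compounds at up to 57.5 uM final for 24 h at 37C. Firefly luciferase luminescence read; normalized to vehicle (0%) and zero RLU (-100%).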
# Potency is read from the fitted curve at half-maximal effect.
row,SMILES,Potency
1,O=C(Cn1cc(SCc2ccccc2F)c2ccccc21)N1CCCC1,inactive
2,COc1ccc(-c2nc(N3CCOCC3)c3sc(CN(C)c4ncc(C(=O)NO)cn4)cc3n2)cn1,inactive
3,Cc1ccc(CN(C(=O)COc2cccc(Cl)c2)c2ccccn2)o1,inactive
4,CCOC(=O)c1ccc(N2C(=O)c3[nH]nc(-c4ccccc4)c3C2c2cccs2)cc1 (stereo unspecified),13.5 µM (active)
5,CCOc1ccc(C2=C(C(=O)CC)Sc3nncn3N2C(=O)CC)cc1,inactive
6,C#C[C@]1(O)CC[C@H]2[C@H]3CCc4cc(OC)ccc4[C@H]3CC[C@@]21C,inactive
7,COc1cccc(N2CCN(C(=O)c3ccc4nc(N5CCC(C)CC5)sc4c3)CC2)c1,8.49 µM (active)
8,Cc1ccc(NC(=O)c2ccc(C)c(S(=O)(=O)N3CCCCCC3)c2)cc1,inactive
9,N#CCNC(=O)c1ccc(-c2ccnc(Nc3ccc(N4CCOCC4)cc3)n2)cc1,inactive
10,COc1ccc(-c2nc(CSCC(=O)N3CCN(c4cc(Cl)ccc4C)CC3)c(C)o2)cc1,9.53 µM (active)
11,O=c1c(O)c(-c2ccc(O)cc2)oc2cc(O)cc(O)c12,inactive
12,CCS(=O)(=O)c1ncc(Cl)c(C(=O)NCc2ccc(OC)cc2)n1,19 µM (active)
13,O=C(Nc1ccccc1)c1ccc(Cl)c(S(=O)(=O)Nc2ccccc2)c1,inactive
14,CCc1ccccc1-n1c(SCC(=O)Nc2ccc(C)cc2)nc2n[nH]c(C)c2c1=N,13.5 µM (active)
15,Cn1c(=O)n(C)c2cc(NS(=O)(=O)c3ccccc3)c(NCc3ccccc3)cc21,inactive
16,Cn1cnc(=N)c2[nH]cnc21,inactive
